Experimental data reported in PubChem BioAssay AID1159580 (chemical genetic matrix, 2015).
The campaign covered roughly 5,500 compounds. About 2,000 (36%) were called active. Inconclusive results (about 18%) are left out. No stated cut-off is given here; in the data, active means normalized growth mostly below about 0.91 (no sharp cut-off); inconclusive means no clear call, values can overlap the other calls; inactive means mostly above about 0.92. The list shows a part of the results.

Assay: chemical genetic growth profiling, strain panel (AID 1159580);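 further: tested at 20 µM; growth read once vehicle control cultures reached saturation at 30 °C; 1 = growth at the plate median or of vehicle wells; lower values mean less growth of the strain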
Details: growth OD

Measured: normalized growth

CC(=O)OCC(=O)[C@@]1(O)CCC2C3C[C@H](C)C4=CC(=O)C=CC4(C)C3[C@@H](O)CC21C (some centres not stated)
inactive: S. cerevisiae deletion strains, locus YJR075W, strain HOC1, active compounds read low 1.01 | S. cerevisiae deletion strains, locus YKL009W, strain mrt4, active compounds read low 1.01 | S. cerevisiae deletion strains, locus YKL068W, active compounds read low 1.02 | S. cerevisiae deletion strains, locus YKL085W, strain MDH1 (second series), active compounds read low 0.995 | S. cerevisiae deletion strains, locus YKL085W, strain MDH1, active compounds read low 0.995 | S. cerevisiae deletion strains, locus YKL160W, strain elf1, active compounds read low 1.03 | S. cerevisiae deletion strains, locus YKL190W, strain CNB1, active compounds read low 1 | S. cerevisiae deletion strains, locus YKR001C, strain vps1, active compounds read low 0.997 | S. cerevisiae deletion strains, locus YKR026C, strain gcn3, active compounds read low 1.01 | S. cerevisiae deletion strains, locus YKR091W, strain srl3, active compounds read low 1.01 | S. cerevisiae deletion strains, locus YLL001W, strain dnm1, active compounds read low 0.999 | S. cerevisiae deletion strains, locus YLL026W, active compounds read low 1.01 | S. cerevisiae deletion strains, locus YLL041C, strain sdh2, active compounds read low 1.01 | S. cerevisiae deletion strains, locus YLR027C, strain aat2, active compounds read low 1.01 | S. cerevisiae deletion strains, locus YLR039C, strain RIC1, active compounds read low 1.02 | S. cerevisiae deletion strains, locus YLR058C, strain SHM2, active compounds read low 1.01 | S. cerevisiae deletion strains, locus YLR102C, strain apc9, active compounds read low 1.01 | S. cerevisiae deletion strains, locus YLR113W, strain HOG1, active compounds read low 1.02 | S. cerevisiae deletion strains, locus YLR221C, strain rsa3, active compounds read low 0.997 | S. cerevisiae deletion strains, locus YLR258W, strain gsy2, active compounds read low 1.03 | S. cerevisiae deletion strains, locus YLR262C, strain YPT6 (second series), active compounds read low 1.03 | S. cerevisiae deletion strains, locus YLR262C, strain YPT6, active compounds read low 1.01 | S. cerevisiae deletion strains, locus YLR268W, strain sec22, active compounds read low 0.987 | S. cerevisiae deletion strains, locus YLR320W, strain mms22, active compounds read low 1.01 | S. cerevisiae deletion strains, locus YLR330W, strain CHS5, active compounds read low 1.01 | S. cerevisiae deletion strains, locus YLR342W, strain FKS1 (second series), active compounds read low 1.03 | S. cerevisiae deletion strains, locus YLR342W, strain FKS1, active compounds read low 1.02 | S. cerevisiae deletion strains, locus YLR357W, strain rsc2, active compounds read low 1.03 | S. cerevisiae deletion strains, locus YLR370C, strain arc18, active compounds read low 1.01 | S. cerevisiae deletion strains, locus YLR371W, strain rom2, active compounds read low 1 | S. cerevisiae deletion strains, locus YLR384C, strain iki3, active compounds read low 0.999 | S. cerevisiae deletion strains, locus YLR418C, strain cdc73, active compounds read low 0.974 | S. cerevisiae deletion strains, locus YML016C, strain PPZ1, active compounds read low 1 | S. cerevisiae deletion strains, locus YML032C, strain rad52, active compounds read low 1.02 | S. cerevisiae deletion strains, locus YML120C, strain ndi1, active compounds read low 1.02 | S. cerevisiae deletion strains, locus YML124C, strain tub3, active compounds read low 1 | S. cerevisiae deletion strains, locus YMR058W, strain fet3, active compounds read low 1.02 | S. cerevisiae deletion strains, locus YMR078C, strain ctf18, active compounds read low 1 | S. cerevisiae deletion strains, locus YMR125W, strain sto1, active compounds read low 1.04 | S. cerevisiae deletion strains, locus YMR129W, active compounds read low 1.01 | S. cerevisiae deletion strains, locus YMR205C, strain PFK2, active compounds read low 1.02 | S. cerevisiae deletion strains, locus YMR223W, strain ubp8, active compounds read low 1.01 | S. cerevisiae deletion strains, locus YMR231W, strain pep5, active compounds read low 1.02 | S. cerevisiae deletion strains, locus YMR263W, strain SAP30, active compounds read low 1 | S. cerevisiae deletion strains, locus YMR307W, strain GAS1, active compounds read low 1.03 | S. cerevisiae deletion strains, locus YNL067W, strain RPL9B, active compounds read low 0.996 | S. cerevisiae deletion strains, locus YNL071W, strain lat1, active compounds read low 1.01 | S. cerevisiae deletion strains, locus YNL128W, strain TEP1, active compounds read low 1.01 | S. cerevisiae deletion strains, locus YNL153C, strain GIM3, active compounds read low 0.998 | S. cerevisiae deletion strains, locus YNL183C, strain NPR1, active compounds read low 0.962 | S. cerevisiae deletion strains, locus YNL209W, strain ssb2, active compounds read low 1 | S. cerevisiae deletion strains, locus YNL233W, strain BNI4, active compounds read low 1.01 | S. cerevisiae deletion strains, locus YNL248C, strain rpa49, active compounds read low 1.02 | S. cerevisiae deletion strains, locus YNL250W, strain rad50, active compounds read low 1 | S. cerevisiae deletion strains, locus YNL271C, strain bni1, active compounds read low 1 | S. cerevisiae deletion strains, locus YNL298W, strain CLA4, active compounds read low 1.01 | S. cerevisiae deletion strains, locus YNL307C, strain MCK1, active compounds read low 1.01 | S. cerevisiae deletion strains, locus YNL322C, strain KRE1 (second series), active compounds read low 1 | S. cerevisiae deletion strains, locus YNL322C, strain KRE1, active compounds read low 1 | S. cerevisiae deletion strains, locus YNR049C, strain mso1, active compounds read low 1.02 | S. cerevisiae deletion strains, locus YNR052C, strain pop2, active compounds read low 1 | S. cerevisiae deletion strains, locus YOL006C, strain TOP1, active compounds read low 1.01 | S. cerevisiae deletion strains, locus YOL012C, strain htz1 1.08 | S. cerevisiae deletion strains, locus YOL147C, strain pex11, active compounds read low 1 | S. cerevisiae deletion strains, locus YOR001W, strain rrp6, active compounds read low 0.988 | S. cerevisiae deletion strains, locus YOR061W, strain CKA2, active compounds read low 1 | S. cerevisiae deletion strains, locus YOR069W, strain VPS5, active compounds read low 1.01 | S. cerevisiae deletion strains, locus YOR070C, strain gyp1, active compounds read low 1.02 | S. cerevisiae deletion strains, locus YOR080W, strain dia2, active compounds read low 1.06 | S. cerevisiae deletion strains, locus YOR083W, strain WHI5, active compounds read low 1.02 | S. cerevisiae deletion strains, locus YOR106W, strain vam3, active compounds read low 1.01 | S. cerevisiae deletion strains, locus YOR136W, strain idh2, active compounds read low 1.01 | S. cerevisiae deletion strains, locus YOR144C, strain elg1, active compounds read low 1.01 | S. cerevisiae deletion strains, locus YOR184W, strain ser1, active compounds read low 1.01 | S. cerevisiae deletion strains, locus YOR231W, strain MKK1, active compounds read low 1.02 | S. cerevisiae deletion strains, locus YOR265W, strain rbl2, active compounds read low 1.01 | S. cerevisiae deletion strains, locus YOR270C, strain vph1, active compounds read low 0.982 | S. cerevisiae deletion strains, locus YOR290C, strain snf2, active compounds read low 1.03 | S. cerevisiae deletion strains, locus YOR316C, strain cot1, active compounds read low 1 | S. cerevisiae deletion strains, locus YPL051W, strain arl3, active compounds read low 1.03 | S. cerevisiae deletion strains, locus YPL055C, strain LGE1, active compounds read low 0.999 | S. cerevisiae deletion strains, locus YPL078C, strain atp4, active compounds read low 1.03 | S. cerevisiae deletion strains, locus YPL106C, strain sse1, active compounds read low 1.04 | S. cerevisiae deletion strains, locus YPL240C, strain hsp82, active compounds read low 0.994 | S. cerevisiae deletion strains, locus YPL241C, strain CIN2, active compounds read low 1.01 | S. cerevisiae deletion strains, locus YPL256C, strain CLN2, active compounds read low 1.01 | S. cerevisiae deletion strains, locus YPR119W, strain clb2, active compounds read low 1.01 | S. cerevisiae deletion strains, locus YPR141C, strain kar3, active compounds read low 1.01 | S. cerevisiae deletion strains, locus YPR163C, strain tif3, active compounds read low 1.01 | S. cerevisiae deletion strains, locus YPR167C, strain met16, active compounds read low 0.995 | S. cerevisiae deletion strains, strain wtn01, active compounds read low 1.01 | S. cerevisiae strains, strain wild type, active compounds read low 1
